HSP90 refold inh: blocks HSP90-mediated luciferase refolding in reticulocyte lysate | Rabbit reticulocyte lysate, luciferase refolding luminescence, 3 h | inhibition, % at 5.6 µM | hit rate 0.91% among 290,000;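 active means inhibition above the screen-wide mean plus 3 SD, computed separately per campaign, cut at about 16% in these data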;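 further: 0% = DMSO wells and 100% = 60 µM geldanamycin wells; inhibitors lower the luminescence because luciferase stays unfolded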
C8 TRAIL sens: sensitizes caspase-8 expressing cells to TRAIL. hit rate 1% among 360,000. NB7+C8 cells + TRAIL, ATPlite viability luminescence. AID 624354. inhibition (viability loss, TRAIL sensitization), % at 10 µM;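 active means compounds causing at least 50% loss of cell viability in the single-dose screen, relative to plate controls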
PPC-1+TRAIL kill: PPC-1 cancer cell killing with TRAIL present | cell killing (% activity), % at 4 µM or 5 µM | hit rate 0.41% among 220,000 | PPC-1 cells + TRAIL, ATPLite viability luminescence;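 active means cell killing above 50% in the first pass at 4 µM, then a duplicate retest at 5 µM averaging 50% or more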;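 further: plate controls were cells with TRAIL plus DMSO for no effect and medium-only wells lacking cells for full effect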
Platelet DG rel: modulates dense granule release in human platelets | human platelet-rich plasma, SFLLRN dense granule ATP release, luminescence | inhibition, %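 (compounds screened at 7.5 µM in platelet-rich plasma)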 | hit rate 0.22% among 300,000 | AID 1663;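 active means mean replicate score, as percent of positive control, at or above 50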
TROY signal inh: inhibitors of TROY-dependent NF-kB signaling. Q293 LMP1-TROYcd NF-kB luciferase reporter, 4 h. inhibition, % at 10 µM. hit rate 0.98% among 360,000;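 active means compounds whose plate-normalised and pattern-corrected inhibition of the luciferase reporter signal at the single screening dose is 50% or more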
TWEAK Fn14 block: inhibitors of TWEAK-Fn14 interaction signaling; TWEAK-stimulated Fn14 reporter cells, luciferase luminescence, 8 h; inhibition, % at 10 µM; hit rate 2% among 360,000; AID 1159606; in the data active means inhibition above about 50%
HSP90 confirm: HSP90 inhibition, confirmation assay | shares compounds with HSP90 refold inh | rabbit reticulocyte lysate, luciferase refolding luminescence, 3 h | inhibition, % at 5.9 µM | hit rate 64% among 2,300 | AID 1846; in the data active means inhibition above about 18%;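 further: 0% = vehicle wells and 100% = reference inhibitor wells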
FLuc counter: blocks native firefly luciferase in HSP90 counter-screen | inhibition, % at 5.9 µM | shares compounds with HSP90 refold inh | hit rate 48% among 2,300 | AID 1847 | purified native firefly luciferase, luminescence;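 active means inhibition above the mean inhibition of all tested sample wells plus 3 SD, cut at about 10% in these data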;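 further: 0% = DMSO with luciferase and 100% = wells lacking luciferase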
Target sequence (P08659 whole entry, looked up): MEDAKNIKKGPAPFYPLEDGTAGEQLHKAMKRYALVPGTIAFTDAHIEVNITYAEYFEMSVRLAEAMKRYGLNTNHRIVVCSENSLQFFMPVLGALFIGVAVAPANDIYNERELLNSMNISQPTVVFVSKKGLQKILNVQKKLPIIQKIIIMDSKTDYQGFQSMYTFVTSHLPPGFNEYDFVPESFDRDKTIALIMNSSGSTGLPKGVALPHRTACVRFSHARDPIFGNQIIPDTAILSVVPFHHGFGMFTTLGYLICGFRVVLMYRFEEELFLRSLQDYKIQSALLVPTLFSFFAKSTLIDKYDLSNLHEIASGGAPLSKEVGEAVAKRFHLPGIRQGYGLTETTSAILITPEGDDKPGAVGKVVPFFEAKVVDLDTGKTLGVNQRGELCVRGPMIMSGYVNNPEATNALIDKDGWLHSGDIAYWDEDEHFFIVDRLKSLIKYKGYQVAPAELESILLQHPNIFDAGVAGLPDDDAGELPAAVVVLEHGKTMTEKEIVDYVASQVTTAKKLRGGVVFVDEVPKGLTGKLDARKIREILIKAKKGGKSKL
An asterisk follows results filed as active; . = no result shown. Compounds with a hit are over-represented: about 3.5% of the library has one in this group of screens.

SMILES	HSP90 refold inh	C8 TRAIL sens	PPC-1+TRAIL kill	Platelet DG rel	TROY signal inh	TWEAK Fn14 block	HSP90 confirm	FLuc counter
COc1ccc(-c2csc(NC(=O)c3ccccc3F)n2)cc1	33*	5	.	0	-9	7	-11	-32
CCCc1ccc(-c2ccc(C(=O)O)cc2)nc1	50*	11	11	4	48	78*	56*	26*
Cc1cc(C)nc(Nc2nc(-c3ccccc3)cs2)n1	28*	77*	.	16	39	63*	51*	37*
Fc1cccc(Cc2c(C3CCCCC3)nc3ccc(Cl)cn23)c1	.	-8	.	.	2	-2	.	.
CCn1cc(C(=O)NCCC(C)C)c(=O)c2cc(F)c(N3CCN(C(=O)c4ccco4)CC3)cc21	-1	23	.	0	21	33	.	.
Cc1c(/C(O)=C2/C(=O)C(=O)N(Cc3cccnc3)C2c2cccs2)cnn1-c1ccccc1 (stereo not drawn)	55*	6	44	-2	85*	83*	55*	53*
c1ccc2c(c1)ccn1c(Cc3ccsc3)c(C3CCCCC3)nc21	.	14	.	.	-11	5	.	.
Fc1ccc(CSc2ncnc3scc(-c4ccccc4)c23)cc1	0	9	-16	10	-4	-7	.	.
COc1ccc(-c2cc(C)nc3c(-c4ccccc4)cnn23)cc1	21*	32	28	2	66*	65*	45*	28*
CCOc1ccc(C(=O)Nc2cccc(C(=O)O)c2C)cc1Cl	88*	8	14	-5	-15	68*	92*	68*
CCOC(=O)[C@@H]1[C@H]2COc3ccccc3[C@@H]2N2C(=O)N(c3ccc(C)cc3)C(=O)[C@]12C	0	-2	.	1	5	4	.	.
CCCOc1ccc(C2Nc3cccc4cccc(c34)N2)cc1	39*	-5	.	3	-19	14	18*	-17
Cc1ccc(NNC(=O)C(O)(c2cccc(C(F)(F)F)c2)c2cccc(C(F)(F)F)c2)cc1	1	25	-8	-6	43	22	.	.
C[C@@H]1CN([C@@H](C)CO)C(=O)CCCn2nncc2CO[C@H]1CN(C)C(=O)c1ccccc1	.	-3	.	.	-2	4	.	.
CCCOc1ccc(C(=O)Nc2nc(C)c(Cc3ccc4c(c3)OCO4)s2)cc1	24*	2	-2	-2	-16	9	3	-12
O=C(O)/C=C/c1ccc(O)cc1	.	-13	.	-6	1	-16	.	.
CCn1nc(C)cc1-c1nnc(Sc2ncc([N+](=O)[O-])s2)n1C	7	9	.	4	-6	17	.	.
CCCc1ccc(OCc2ccc(C(=O)N3CCSCC3)o2)cc1	52*	-8	.	1	-95	-38	55*	8
CC(=O)c1ccc(OCCCC(=O)OCC(=O)N2CCN(S(=O)(=O)c3ccc(C)cc3C)CC2)cc1	.	-18	.	.	2	-3	.	.
O=C(Nc1cccc(O)c1)c1cc(-c2cccs2)on1	31*	17	.	26	7	69*	64*	57*
O=C(CNC(=O)Cc1ccc(Cl)cc1)NCC(=O)N1CCCCC1	23*	5	.	28	-6	-6	-3	-7
COc1cc(OC)cc(C2C(C#N)=C(N)Oc3n[nH]c(-c4cccnc4)c32)c1 (stereo not drawn)	18*	-8	-8	2	3	9	-3	-2
COc1ccc(CN2CCN(Cc3ccccc3F)CC2)cc1OC	1	10	.	6	19	-5	.	.
CCN(CC)CCCNc1nc2ccccc2c2nc(-c3ccncc3)nn12	-4	7	.	3	-33	-12	.	.
Nc1nc2ccccc2n1/N=C/c1ccc2c(c1)OCO2	-6	0	13	-2	-60	-19	.	.
SMILES	HSP90 refold inh	C8 TRAIL sens	PPC-1+TRAIL kill	Platelet DG rel	TROY signal inh	TWEAK Fn14 block	HSP90 confirm	FLuc counter
O=C(C(=O)c1cccnc1)c1cccnc1	20*	-3	16	9	-11	-25	-2	-7
CCN(C(=O)COc1ccc(C(C)=O)cc1)c1cccc2ccccc12	.	0	.	.	-2	-25	.	.
O=C(/C=C/c1ccccc1Cl)c1ccccc(=O)c1O	5	24	19	-12	37	35	.	.
Cc1cc(C(=O)COC(=O)c2ccc(O)cc2)c(C)n1-c1ccccc1F	50*	7	9	-6	84*	75*	58*	49*
Cc1c(-c2nc(-c3ccc(C(F)(F)F)cc3)no2)n(C)oc1=O	18*	-4	8	1	-30	-6	74*	-10
O=C(/C=C/c1ccccc1Cl)Nc1cccc(O)c1	23*	72*	45	39	-42	31	36*	15*
CCOC(=O)c1ccc(P(=O)(c2ccccc2)c2ccccc2)cc1	0	10	.	5	-13	2	.	.
CCC(C)(C)C1CCC2(CC1)NC(=O)N(CC(=O)N1CCN(c3ccccc3OC)CC1)C2=O (stereo not drawn)	.	10	.	.	-8	-9	.	.
CN(C)S(=O)(=O)Oc1ccsc1C(=O)Nc1ccc(Cl)c(Cl)c1	20*	4	9	0	-1	22	6	-2
Cn1c(/C=N/O)nc2ccccc21	3	-11	-8	3	-21	-10	.	.
Cc1cc(C)n(-c2ccc(C(=O)Nc3ccc4c(c3)OCCO4)cc2)n1	3	20	14	-1	-24	19	.	.
CCCS(=O)(=O)NC(=O)C1(C)CCN(C(=O)c2cc(C)on2)C1 (stereo not drawn)	.	-15	.	.	1	-1	.	.
O=[N+]([O-])c1cc2no[n+]([O-])c2cc1N1CCCCC1	.	21	.	.	-2	16	.	.
C[n+]1cccc(C2C(C#N)=C(N)Oc3c2ccc2ccccc32)c1 (stereo not drawn)	18*	19	4	1	-12	1	-2	-14
O=C(c1cccs1)c1ccc(-c2cccs2)s1	29*	51*	25	35	-6	61*	61*	53*
O=C(NNc1c2ccccc2nc2ccccc12)c1ccc(O)cc1O	-3	21	3	-3	-37	-35	.	.
O=C(O)c1ccc(N/N=C/c2ccc(-c3ccc(Cl)cc3Cl)o2)cc1	56*	20	-18	2	13	-3	-7	-30
O=C(Nc1nc(-c2ccc3c(c2)OCCO3)cs1)c1ccco1	18*	47	.	7	11	26	20*	9.9*
CC(C)CC(=O)Nc1nc2ccc(S(C)(=O)=O)cc2s1	30*	-2	9	6	-25	0	-1	-18
CCN(CC(=O)Nc1c(F)cccc1F)C(=O)c1cc([N+](=O)[O-])ccc1N1CCOCC1	.	-18	.	-6	3	9	.	.

Assay outcomes: PubChem BioAssay, several laboratories
